Assay results published in PubChem BioAssay (Tox21).
Values joined by “and” are separate entries in the source; they are usually repeats but may differ in a detail not shown here. Equal values may be shown once. Results filed as inconclusive are left out. The source holds several records for some structures; these can differ, active in one and inactive in another. Active and inactive are the calls of the source. Unless noted, calls follow the shape of the dose curve; as a rule, active = well fitted curve in the direction sought with a large enough effect in the repeat runs; inconclusive = weak or mixed curves; inactive = no such curve, though single readings can be large; an effect the other way counts as inactive or inconclusive.

Key:
[1] = qHTS assay to identify small molecule agonists of the RXR signaling pathway - cell viability counter screen (AID 1159529); also: nearly all actives have a fitted effect of over 50% in size; also: potency is read from the fitted curve at half-maximal effect
In short: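 Steps: seed RXR-alpha-UAS-bla HEK 293T cells in assay medium containing 2% charcoal-stripped FBS; incubate 5 hr; add compounds in DMSO; incubate 16 hr at 37 C; after the bla read, add CellTiter-Glo and read luminescence at 30 min.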

[2] = qHTS assay to identify small molecule antagonists of the retinoid acid receptor (RAR) signaling pathway - cell viability counter screen (AID 1159551); also: nearly all actives have a fitted effect of over 35% in size
In short: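 Luminescent ATP quantitation (CellTiter-Glo) gave cell viability in C3RL4 cells exposed to test chemicals for 6 h at 37 C alongside 1 uM final retinol.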

[3] = qHTS assay to identify small molecule antagonists of the estrogen related receptor (ERR) signaling pathway from Tox21 library - cell viability counter screen (AID 1224834); also: nearly all actives have a fitted effect of over 30% in size; also: potency is read from the fitted curve at half-maximal effect
In short: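 Fluorescence from CellTiter-Fluor gives the viability read-out, taken 30 min after reagent addition. Before that, ERR cells seeded 6 h earlier were incubated with compounds for 17.5 h at 37 C.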

[4] = molecular target: Luciferin 4-monooxygenase (Photinus pyralis) (UniProt P08659); assay: qHTS assay to identify small molecule inhibitors of firefly luciferase (AID 1224835); also: nearly all actives have a fitted effect of over 25% in size
Luciferin 4-monooxygenase (Photinus pyralis), sequence (P08659 whole entry, looked up): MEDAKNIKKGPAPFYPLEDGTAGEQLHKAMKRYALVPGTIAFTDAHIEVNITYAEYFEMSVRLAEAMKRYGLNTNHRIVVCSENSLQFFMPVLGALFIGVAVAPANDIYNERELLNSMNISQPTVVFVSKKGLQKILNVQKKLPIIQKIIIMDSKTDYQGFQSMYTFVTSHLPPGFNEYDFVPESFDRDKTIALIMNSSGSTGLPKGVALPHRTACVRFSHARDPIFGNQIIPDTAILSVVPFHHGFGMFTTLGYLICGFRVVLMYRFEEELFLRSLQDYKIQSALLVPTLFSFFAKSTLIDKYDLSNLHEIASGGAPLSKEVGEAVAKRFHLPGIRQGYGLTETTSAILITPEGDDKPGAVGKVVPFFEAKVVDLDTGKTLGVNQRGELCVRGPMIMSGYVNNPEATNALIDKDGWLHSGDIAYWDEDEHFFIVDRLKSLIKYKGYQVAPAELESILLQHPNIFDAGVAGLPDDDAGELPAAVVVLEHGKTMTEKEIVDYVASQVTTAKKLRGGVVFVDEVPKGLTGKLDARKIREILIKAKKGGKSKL
In short: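 Quantitative HTS format; KM concentrations of both substrates. Purified P. pyralis FLuc activity quantified from luminescence images.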

[5] = qHTS assay to identify small molecule agonists of the constitutive androstane receptor (CAR) signaling pathway - cell viability counter screen (AID 1224836); also: nearly all actives have a fitted effect of over 45% in size; also: potency is read from the fitted curve at half-maximal effect
In short: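 Cells were seeded and incubated 4 hrs. Compounds were added across 15 concentrations together with PK11195 at 0.75 uM final. Plates were incubated 23 hrs at 37 C. CellTiter-Fluor was added and fluorescence measured.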

[6] = qHTS assay to identify small molecule antagonists of the constitutive androstane receptor (CAR) signaling pathway - cell viability counter screen (AID 1224837); also: nearly all actives have a fitted effect of over 45% in size; also: potency is read from the fitted curve at half-maximal effect
In short: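 HepG2-CYP2B6-hCAR cells, 2500/well, 4 hr pre-incubation; compound titration, 15 conc.; CITCO 50 nM final; 23 hr, 37 C/5% CO2; CellTiter-Fluor, fluorescence intensity.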

[7] = qHTS assay to identify small molecule antagonists of the estrogen related receptor signaling pathway with the pleiotropic PPARgamma coactivator (PGC) from Tox21 10K library - cell viability counter screen (AID 1224840; active = well fitted cell-killing curve with a large enough effect in the repeat runs, not every such curve was filed as active; also: nearly all actives have a fitted effect of over 40% in size; also: potency is read from the fitted curve at half-maximal effect)
In short: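 PGC/ERR cells, 2,000/well; 6 h pre-incubation 37 C/5% CO2; cpd in DMSO via pin tool; 17.5 h 37 C; CellTiter-Fluor, 30 min; fluorescence.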

[8] = molecular target: Nuclear receptor subfamily 1 group I member 3 (Homo sapiens) (UniProt Q14994); assay: qHTS assay to identify small molecule antagonists of the constitutive androstane receptor (CAR) signaling pathway (AID 1224838);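 also: HepG2 cells stably expressing hCAR with CYP2B6 luciferase reporter stimulated by CITCO; nearly all actives have a fitted effect of over 40% in size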; also: potency is read from the fitted curve at half-maximal effect
Nuclear receptor subfamily 1 group I member 3 (Homo sapiens), sequence (Q14994 whole entry, looked up): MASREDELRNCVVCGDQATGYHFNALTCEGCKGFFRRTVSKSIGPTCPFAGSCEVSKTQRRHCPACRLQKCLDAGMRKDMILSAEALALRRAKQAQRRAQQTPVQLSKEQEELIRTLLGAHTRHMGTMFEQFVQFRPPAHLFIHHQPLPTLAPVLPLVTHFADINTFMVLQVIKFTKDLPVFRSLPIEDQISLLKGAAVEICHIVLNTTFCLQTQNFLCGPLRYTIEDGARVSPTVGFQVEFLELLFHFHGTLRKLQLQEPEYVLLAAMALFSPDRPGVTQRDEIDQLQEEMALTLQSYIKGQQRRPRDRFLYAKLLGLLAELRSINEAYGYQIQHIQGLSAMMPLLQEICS
In short: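 HepG2-CYP2B6-hCAR cells; 4 h pre-incubation; cpd (15 conc) + CITCO 50 nM final; 24 h, 37 C/5% CO2; ONE-Glo, luminescence.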

[9] = molecular target: Nuclear receptor subfamily 1 group I member 3 (Homo sapiens) (UniProt Q14994); assay: qHTS assay to identify small molecule agonists of the constitutive androstane receptor (CAR) signaling pathway (AID 1224839);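 also: HepG2 cells stably carrying human CAR and a CYP2B6 luciferase reporter; nearly all actives have a fitted effect of over 15% in size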
In short: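 Cells were plated and incubated 4 hrs, then dosed with compounds at 15 concentrations. PK11195 was added to 0.75 uM final. After 24 hrs at 37 C, luciferase luminescence was measured.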

[10] = qHTS assay to identify small molecule antagonists of the estrogen related receptor signaling pathway with the pleiotropic PPARgamma coactivator (PGC) from Tox21 10K library (AID 1224841; call rule not given here; also: actives are mostly falling curves and most rising ones were filed inactive; nearly all actives have a fitted effect of over 50% in size; also: potency is read from the fitted curve at half-maximal effect)
In short: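 PGC/ERR cell line, 2,000 cells/well; 6 h pre-incubation 37 C/5% CO2; compounds (DMSO) pinned in; 18 h, 37 C; One-Glo, 30 min RT; luminescence.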

[11] = qHTS assay to identify small molecule agonists of the estrogen related receptor signaling pathway with the pleiotropic PPARgamma coactivator (PGC) from Tox21 10K library (AID 1224842); also: nearly all actives have a fitted effect of over 15% in size
In short: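 PGC/ERR reporter cells (NTP line) were seeded 2,000 per well, rested 6 h at 37 C/5% CO2, then pin-dosed with compounds in DMSO for 18 h at 37 C; luciferase read by One-Glo luminescence after 30 min at room temperature.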

[12] = molecular target: Thyrotropin receptor (Homo sapiens) (UniProt P16473); assay: qHTS assay to identify small molecule agonists of the thyroid stimulating hormone receptor (TSHR) signaling pathway (AID 1224843; calls by dose curve; also: nearly all actives have a fitted effect of over 45% in size)
Thyrotropin receptor (Homo sapiens), sequence (P16473 whole entry, looked up): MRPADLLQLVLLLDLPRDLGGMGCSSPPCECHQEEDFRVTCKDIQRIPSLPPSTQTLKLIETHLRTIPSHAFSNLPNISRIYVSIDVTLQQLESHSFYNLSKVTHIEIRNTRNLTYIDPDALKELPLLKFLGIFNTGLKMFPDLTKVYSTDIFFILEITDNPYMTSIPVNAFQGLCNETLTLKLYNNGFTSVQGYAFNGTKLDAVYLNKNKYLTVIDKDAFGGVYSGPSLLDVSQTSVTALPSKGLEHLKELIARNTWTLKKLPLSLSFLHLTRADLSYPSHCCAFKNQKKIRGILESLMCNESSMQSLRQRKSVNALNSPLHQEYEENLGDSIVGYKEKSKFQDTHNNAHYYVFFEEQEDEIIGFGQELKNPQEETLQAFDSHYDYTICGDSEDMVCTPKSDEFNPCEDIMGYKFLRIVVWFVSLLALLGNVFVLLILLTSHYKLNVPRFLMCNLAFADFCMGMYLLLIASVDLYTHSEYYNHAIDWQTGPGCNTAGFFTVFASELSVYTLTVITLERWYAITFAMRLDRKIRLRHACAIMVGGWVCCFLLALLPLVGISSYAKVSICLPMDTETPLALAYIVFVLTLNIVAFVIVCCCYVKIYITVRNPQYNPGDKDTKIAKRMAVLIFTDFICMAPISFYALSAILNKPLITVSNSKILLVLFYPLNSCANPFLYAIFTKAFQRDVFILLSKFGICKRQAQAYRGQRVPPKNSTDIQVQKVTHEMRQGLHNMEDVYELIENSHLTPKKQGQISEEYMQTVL
In short: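 Cell line HEK293 with TSHR; density 800/well. Exposure 30 min RT. Readout HTRF cAMP (cAMP-d2/anti-cAMP-cryptate), 1 h RT before reading.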

[13] = qHTS assay to identify small molecule antagonists of the estrogen related receptor (ERR) signaling pathway - cell viability counter screen (AID 1224818);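 also: viability measured after 17.5 h of compound exposure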
In short: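 Multiplexed counter screen to separate cytotoxic compounds from true ERR modulators. ERR cells received DMSO-dissolved compounds after a 6 h pre-incubation, were exposed 17.5 h at 37 C, then assayed with CellTiter-Fluor fluorescence.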

[14] = qHTS assay to identify small molecule antagonists of the estrogen related receptor signaling pathway with the pleiotropic PPARgamma coactivator (PGC) cell viability counter screen (AID 1224822)
In short: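 Cells: PGC/ERR, 2,000/well, 1536-well format. Pre-incubation 6 h, 37 C/5% CO2. Compound exposure 17.5 h, 37 C. Detection: CellTiter-Fluor, 30 min, fluorescence.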

[15] = qHTS assay to identify small molecule antagonists of the retinoic acid receptor (RAR) signaling pathway (AID 1159552; also: nearly all actives have a fitted effect of over 50% in size)
In short: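 Retinol at 1 uM final stimulated RARE-luciferase expression in C3RL4 cells exposed to test compounds for 6 hr at 37 C. Reduced luminescence, read 30 min after detection reagent, indicated pathway antagonism.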

[16] = qHTS assay to identify small molecule agonists of the retinoic acid receptor (RAR) signaling pathway (AID 1159553); details: C3RL4 RARE luciferase reporter, agonist, 6 h; activation: at 73.3 µM (top of the series) unless noted
In short: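 Luminescence from a RARE-driven luciferase reporter in C3RL4 cells served as the read-out, measured after 30 min with detection reagent at room temperature. Compounds in DMSO were applied for 6 hr at 37 C following overnight seeding.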
% is scaled to controls: 0 for no effect and ±100 for the full control effect.

CCCCCCC(C)O (stereo not drawn)
inactive: Potency [1] | Potency [2] | Potency [3] | Potency [4] | Potency [5] | Potency [6] | Potency [7]

C=CN1CCCC1=O
inactive: Potency [1] | Potency [2] | Potency [3] | Potency [4] | Potency [5] | Potency [6] | Potency [8] | Potency [9] | Potency [7]

CC1(C)OC(=O)NC1=O
inactive: Potency [1] | Potency [2] | Potency [3] | Potency [4] | Potency [5] | Potency [6] | Potency [8] | Potency [9] | Potency [7] | Potency [10] | Potency [11] | Potency [12]

Oc1ccc(C(c2ccc(O)cc2)C(Cl)(Cl)Cl)cc1
inactive: Potency [1] | Potency [2] | Potency [4] | Potency [5] | Potency [6]

CCCN1C=CN(C)C1
inactive: Potency [1] | Potency [2] | Potency [3] | Potency [4] | Potency [5] | Potency [6] | Potency [8] | Potency [9] | Potency [7] | Potency [12]

CC/C(=C(/CC)c1ccc(O)cc1)c1ccc(O)cc1
inactive: Potency [1] | Potency [2] | Potency [5] | Potency [6] | Potency [7]
60.6 µM (active) and inactive: Potency [3]

O=C(CCCN1CCC(O)(c2ccc(Cl)cc2)CC1)c1ccc(F)cc1
54.5 µM (active) and inactive: Potency [7]
27.5 µM (active) and inactive: Potency [1]
inactive: Potency [2] | outcome [13] | outcome [14] | Potency [12]
active: Potency [5] 61.1 µM | Potency [6] 54.5 µM
61.1 µM (active) and inactive: Potency [3]

CC(=O)O[C@]1(C(C)=O)CC[C@H]2[C@@H]3C=C(C)C4=CC(=O)CC[C@]4(C)[C@H]3CC[C@@]21C
active: Potency [3] 54.5 µM | Potency [10] 24.3 µM
inactive: Potency [1] | Potency [2] | Potency [4] | Potency [5] | Potency [6] | Potency [7] | Potency [11] | Potency [12]

Cc1ccc(/C(=C\CN2CCCC2)c2ccccn2)cc1
inactive: Potency [1] | Potency [2] | outcome [13] | outcome [14] | Potency [3] | Potency [5] | Potency [6] | Potency [7] | Potency [12]

O=[Se](O)O
inactive: Potency [2] | Potency [15] | Potency [16] | viability change, negative = cytotoxic [3] -9.9% [at 19 µM] | Potency [4] | Potency [9] | viability change, negative = cytotoxic [7] -29.3% [at 19 µM] | Potency [12]
active: Potency [5] 43.3 µM | Potency [6] 48.6 µM | Potency [8] 61.2 µM and 3.3 µM | Potency [7] 30.7 µM

CN(Cc1cnc2nc(N)nc(N)c2n1)c1ccc(C(=O)N[C@@H](CCC(=O)O)C(=O)O)cc1
active: Potency [8] 48.6 nM and 75 nM
inactive: Potency [2] | Potency [15] | Potency [16] | outcome [13] | outcome [14] | Potency [4] | Potency [5] | Potency [6] | Potency [9] | Potency [7] | Potency [12]

CCC/C=C/C=O
inactive: Potency [1] | Potency [2] | Potency [3] | Potency [4] | Potency [5] | Potency [6] | Potency [7] | Potency [12]

C=C[C@H]1CN2CC[C@H]1C[C@H]2[C@H](O)c1ccnc2ccc(OC)cc12
inactive: Potency [1] | Potency [2] | Potency [3] | Potency [5] | Potency [6] | Potency [8] | Potency [7]

NCCOCCO
inactive: Potency [1] | Potency [2] | Potency [3] | Potency [4] | Potency [5] | Potency [6] | Potency [7] | Potency [10] | Potency [11]

NC[C@H](O)c1ccc(O)c(O)c1
inactive: Potency [1] | Potency [2] | outcome [13] | outcome [14] | Potency [3] | Potency [4] | Potency [5] | Potency [6] | Potency [7]

NCCN
inactive: Potency [1] | Potency [2] | Potency [3] | Potency [4] | Potency [5] | Potency [6] | Potency [7] | Potency [12]

CC(C)[C@@H]1CC[C@@H](C)CC1=O
inactive: Potency [1] | Potency [2] | Potency [3] | Potency [4] | Potency [5] | Potency [6] | Potency [7] | Potency [12]

Cc1ccc(S(=O)(=O)NCl)cc1
inactive: Potency [1] | Potency [2] | Potency [3] | Potency [5] | Potency [6] | Potency [7] | Potency [10] | Potency [11] | Potency [12]

CC(C)=CCO
inactive: Potency [1] | Potency [2] | Potency [3] | Potency [4] | Potency [5] | Potency [6] | Potency [7] | Potency [10] | Potency [11] | Potency [12]

CCCCCCCCCCC(CO)CCCCCCCC (stereo not drawn)
inactive: Potency [1] | Potency [2] | Potency [3] | Potency [4] | Potency [5] | Potency [6] | Potency [9] | Potency [7] | Potency [12]

O=S1(=O)CCCO1
inactive: Potency [1] | Potency [2] | Potency [3] | Potency [4] | Potency [5] | Potency [6] | Potency [8] | Potency [9] | Potency [7] | Potency [12]
